This note sets out measurements from PubChem BioAssay (Tox21).

Inconclusive results are not listed. Activity calls are given as the source filed them. Calls follow the shape of the dose curve; as a rule, active = well fitted cell-killing curve with a large enough effect in the repeat runs; inconclusive = weak or mixed curves; inactive = flat fitted curve, though single readings scatter.
% is scaled to controls: 0 for no effect and ±100 for the full control effect.

The test is described as follows: qHTS assay to identify small molecule antagonists of the estrogen related receptor (ERR) signaling pathway - cell viability counter screen (AID 1224818). The settings on record: ERR reporter cell line viability counter screen; series mostly up to 46.1 µM; viability change, negative = cytotoxic: at the top concentration. From the text:
National Center for Advancing Translational Sciences [NCATS]
NIH Chemical Genomics Center [NCGC]
U.S. Environmental Protection Agency [EPA]
National Institutes of Environmental Health Sciences [NIEHS]
National Toxicology Program [NTP]
U.S. Food and Drug Administration [FDA]
Estrogen related receptors (ERRs), the first orphan nuclear receptors discovered, play an important role in the control of cellular energy metabolism. ERRs are required for high-energy production in response to the environmental challenges. ERR-alpha was also identified as an adverse marker for breast cancer progression; ERR-alpha-positive tumors have a poor prognosis. To screen and to identify environmental compounds that perturb the ERR signaling pathways could provide valuable information for potential therapeutic or preventive measures in the treatment of metabolic disease. To differentiate true ERR antagonists or agonist from cytotoxic substances, the assay is multiplexed with cell viability assay.
Tox21 Assay Protocol Summary:
The ERR cells were dispensed at 2,000 cells/5 ul/well in 1536-well white plates using a Multidrop dispenser. After the assay plates were incubated at a 37 C/5% CO2 incubator for 6 hours, 23 nL of compounds dissolved in DMSO, positive and negative controls or DMSO only was transferred to the assay plate by a pin tool. The plates were incubated at 37 C for 17.5 hours. 1 ul/well of CellTiter-Fluor reagent was added into the assay plates using a Flying Reagent Dispenser. After 30 min incubation at 37 C/5% CO2, the fluorescence intensity in the plates was measured using a ViewLux plate reader.
(In general: qHTS replaces the single test concentration by a dilution series.)
On to `Cn1c(=O)c2[nH]cnc2n(C)c1=O`, for which the “viability change, negative = cytotoxic” value was 4.76% (inactive). In the case of `COc1ccc2[nH]cc(CCNC(C)=O)c2c1` it was -4.56% (inactive); in that of `O=C(O)CCCCCCCC(=O)O`, -1.14% (inactive). In the case of `O=C(C1CCCCC1)N1CC(=O)N2CCc3ccccc3C2C1` (stereo unspecified) it was -1.08% (inactive).

On to `CCCNC(=O)NS(=O)(=O)c1ccc(Cl)cc1`, for which the “viability change, negative = cytotoxic” value was 0.22% (inactive). In the case of `CCC1(c2ccccc2)C(=O)NCNC1=O` it was 14.5% (inactive). In the case of `CC(=O)Nc1nnc(S(N)(=O)=O)s1` it was 13.9% (inactive). Next, `CCCCC1C(=O)N(c2ccccc2)N(c2ccccc2)C1=O`: 12.1% (inactive). Regarding `Cc1ccc(S(=O)(=O)NC(=O)NN2CCCCCC2)cc1`, the “viability change, negative = cytotoxic” value is 7.29% (inactive). Next, `Cc1ccccc1C(OCCN(C)C)c1ccccc1` (stereo unspecified): 4.09% (inactive). Take `CNC[C@H](O)c1cccc(O)c1`: the “viability change, negative = cytotoxic” value was 2.49% (inactive). Next, `NC(=O)c1cnccn1`: 1.5% (inactive). In the case of `NC(N)=NC(=O)c1nc(Cl)c(N)nc1N` it was 7.61% (inactive); in that of `Nc1ccn([C@H]2CC[C@@H](CO)O2)c(=O)n1`, 3.57% (inactive). Next, `CC(C)(Oc1ccc(C2CC2(Cl)Cl)cc1)C(=O)O` (stereo unspecified): 6.61% (inactive); `CCCC(CCC)C(=O)O`: 1.7% (inactive).
